Out of some 98,000 compounds screened, about 4,900 (5%) were called active. This excerpt belongs to a sample that is enriched for actives. Values without a mark were called inactive. Rule as the data show it: active = inhibition above about 30%; inactive = the rest.

The assay can be described thus: yeast control strain growth suppression – counter-screen for post-Golgi transport modulator project, primary screen (AID 738). Conditions: efflux-deficient yeast background strain, growth absorbance A615, 16 h; at 10 µM; stronger effect = higher value. (In general: A counterscreen serves to expose hits that act by an unwanted route or on another target.)
On to `CC(=O)Nc1cc2ccc(OC(C)=O)cc2oc1=O`, for which the inhibition (as a rule, the drop in the measured response relative to a control, in per cent) was -1.59%.

In the case of `O=C(COc1ccccc1)Nc1nonc1NC(=O)COc1ccccc1`, the inhibition was 14.2%. With `O=C(c1cc(-c2ccccc2O)on1)N1CCCC1`, the inhibition is 12%. In the case of `COc1cc(OC)c(NC(=O)c2ccc(Br)o2)cc1Cl`, the inhibition is 2.65%. Then `O=C(Nc1ccccc1)OCc1cc(-c2ccc(Cl)cc2)on1`, with 10.1%; and `Cc1ccc(-c2nc3ccccc3[nH]2)cc1NC(=O)c1sc2ccccc2c1Cl`, with 12.1%. Regarding `CC(=O)N/C(=C/c1ccc(Cl)cc1)C(=O)NCCc1c[nH]c2ccccc12`, the inhibition is 17.4%. For `N#C/C(=C1/CCCN1)c1ccccn1`, the inhibition was 3.25%. Then `O=C(Nc1ncc2c(n1)-c1ccccc1OC2)c1ccc(Cl)cc1`, with 22.5%; and `CCC(C)NC(=O)CCCc1ccccc1` (stereo unspecified), with 28.4%; and `COc1ccccc1-c1n[nH]c2c1[C@H](C)CC[C@H]2C(C)C`, with 38% (active). Turning to `CC(Oc1ccc2ccccc2c1)C(=O)NNC(=S)NC(=O)c1ccco1` (stereo unspecified), the inhibition was 96.2% (active). Consider `CCCCNC(=S)NNC(=O)c1cc(C)on1`, for which the inhibition was 6.93%.

Turning to `COc1ccc(-c2nc(CCNC(=O)c3ccc(Br)o3)cs2)cc1`, the inhibition is 36.5% (active).

Regarding `CCOC(=O)CCP(=O)(O)C(O)(c1ccccc1)c1ccccc1`, the inhibition was 2.13%.

For `O=C(CCCN1C(=O)c2cccc3cccc(c23)C1=O)N1CCN(Cc2ccc3c(c2)OCO3)CC1`, the inhibition was 13.6%. In the case of `Cc1nn(C)c(Oc2ccccc2)c1[N+](=O)[O-]`, the inhibition was 5.76%. For `O=C1/C(=C/c2cccs2)CCc2ccccc21`, the inhibition was 12.8%. With `O=C(/C=C/c1ccccc1)c1ccoc1`, the inhibition was 17.6%. Then `COc1ccc(C(=O)NC(=S)Nc2ccccc2N2CCN(S(C)(=O)=O)CC2)cc1OC`, with 31.7% (active); and `CCOc1ccc2nc(NCCNS(=O)(=O)c3ccccc3)c(C#N)cc2c1`, with -2.23%; and `O=c1cc(N2CCN(Cc3ccccc3)CC2)c(-c2ccccc2)n[nH]1`, with 23.1%. The same measure for `CC(C)n1c(C(O)c2ccccc2)nc2ccccc21` (stereo unspecified): 1.26%. Consider `O=C1Cc2ccccc2Sc2ccc(Cl)cc21`, for which the inhibition was 7.76%.

Turning to `O=C(COc1ccc2c(C(F)(F)F)cc(=O)oc2c1)Nc1ccc2c(c1)OCCO2`, the inhibition was 3.57%. Consider `O=C(COC(=O)c1n[nH]c2ccccc12)NCc1ccccc1`, for which the inhibition is 4.29%. Take `CC(CN1CCOCC1)c1ccccc1` (stereo unspecified): the inhibition was 5.77%.

In the case of `Cc1[nH]n(-c2cccc(Cl)c2)c(=O)c1/C=N/n1c(C)nc2ccccc2c1=O`, the inhibition was 9.33%. As for `CCCN(CCC)C(=O)C1c2ccccc2Oc2ccccc21`, the inhibition is 31.5% (active).

For `COc1ccc2[nH]cc(/C=C(/C#N)S(=O)(=O)c3ccccc3)c2c1`, the inhibition is 36.8% (active). In the case of `CCC(c1nnnn1Cc1ccco1)N(CCc1ccccc1)Cc1cc2cccc(C)c2[nH]c1=O` (stereo unspecified), the inhibition was 52.5% (active). With `O=C(CSc1nnc(-c2cccs2)n1Cc1ccccc1)N1CCc2ccccc2C1`, the inhibition is 40.2% (active).

As for `O=C(Nc1ccc(-n2ccnc2P(=O)(O)c2ccccc2)cc1)c1ccccc1Br`, the inhibition was 13.2%. As for `Cc1cccc(OCc2nnc(SCc3nc4cc(C(F)(F)F)ccc4c(=O)[nH]3)o2)c1`, the inhibition is 2.6%. Then `Cc1cccc(NC(=S)N2CCC(c3nc4ccccc4s3)CC2)c1`, with 10.4%.

For `O=c1oc2c(Cl)cc(Cl)cc2cc1-c1nnc(Nc2ccccc2F)s1`, the inhibition is -3.4%. Regarding `Cc1cc(C(=O)Nc2ccccc2N2CCOCC2)c2ccccc2n1`, the inhibition was 6.17%. Turning to `CN(CC#CCC(c1ccccc1)c1ccccc1)C(C)(C)C`, the inhibition was 15.3%.

For `O=C(CNCCO)NC12CC3CC(CC(C3)C1)C2`, the inhibition was 33.3% (active). With `Cc1nc2ccccc2c2oc(C(=O)NCCCN3CCC(C)CC3)cc12`, the inhibition is 38.5% (active). `CCCCNC(=O)CSc1nc2ccc(NC(=O)CSc3nnc(COc4ccccc4C)n3C)cc2s1`: the inhibition was -0.61%. Take `O=C(N/N=C/C=C/c1ccccc1)C1CC1(c1ccccc1)c1ccccc1` (stereo unspecified): the inhibition was 64% (active). Consider `CC(Sc1nnc(Cc2ccc([N+](=O)[O-])cc2)o1)C(N)=O` (stereo unspecified), for which the inhibition is 5.64%. As to `CCOC(=O)N1CCN(C(=O)Cc2ccc(-n3c(=S)[nH]c4ccccc4c3=O)cc2)CC1`, the inhibition is -2.12%. As to `O=C(NCCc1ccccc1)/C(=C\c1ccc([N+](=O)[O-])cc1)NC(=O)c1ccccc1`, the inhibition was 3.12%. For `COc1cc(Cl)c(S(=O)(=O)N2CCN(Cc3ccc4c(c3)OCO4)CC2)cc1Cl`, the inhibition was 60.2% (active).

Consider `CSCc1cc(N(C)C)nc(SCc2ccc(Cl)cc2Cl)n1`, for which the inhibition was 15%. On to `CCOc1c2ccc(C(=O)NCc3ccc4c(c3)OCO4)cc2nn1C`, for which the inhibition is 24.1%.

Consider `Cc1ccc(CNC(=O)c2ccccc2CCc2ccccc2)cc1`, for which the inhibition is 35.3% (active). In the case of `C=CCNC(=O)c1sc(SC)cc1-c1ccc(Cl)cc1`, the inhibition is 11.2%. `O=C(Nc1sc2c(c1-c1nc3ccccc3[nH]1)CCCC2)C1CC1`: the inhibition is 3.43%. Take `CC1=C(C)CC(C(=O)NNC(=O)c2ccccc2O)C(C(=O)O)C1` (stereo unspecified): the inhibition was -0.3%. For `CN(C)/C(CN1CCCCC1)=C1\N=C(c2ccccc2)OC1=O`, the inhibition was 11.8%.

As to `CC1(C)Cc2ccccc2-c2nc(CN3CCOCC3)[nH]c(=O)c21`, the inhibition is 15.4%. Take `O=C(CCS(=O)(=O)c1cccc2nsnc12)N1CCN(c2ccccc2F)CC1`: the inhibition is 30.8% (active). Consider `NC(=O)c1nsc(C(=O)N(CC(=O)NCc2ccc(F)cc2)Cc2ccco2)c1N`, for which the inhibition was -18.4%. `N#Cc1nc(Cc2ccccc2)oc1NCCc1ccccc1`: the inhibition is 21.1%. In the case of `CCOC(=O)N1CCC(NC(=O)Cn2cc3c(n2)CCCCC3)CC1`, the inhibition is 31.9% (active).

With `Cn1c(C(=O)NCCCN2CCCCC2)cc2sccc21`, the inhibition is 2.29%. Regarding `c1ccc(-n2nnnc2NC2CCCCCC2)cc1`, the inhibition was 2.73%. Then `O=c1c2ccccc2oc2nc(C3CCCCC3)n(Cc3ccco3)c(=O)c12`, with 78.7% (active); and `O=C(CCC(=O)c1cccs1)NCc1ccccc1`, with -10%; and `CC(C)N(c1ccccc1)c1ncnc(NCCC(=O)O)c1[N+](=O)[O-]`, with 5.97%. As to `COc1cccc(-c2cc(C(=O)N/N=C/c3ccc(OC)c(COC(C)=O)c3)c3ccccc3n2)c1`, the inhibition was -0.83%. The same measure for `CCOc1cc(/C=N/O)cc(Br)c1OC`: 9.73%; for `O=C1C=C(c2ccc(Cl)cc2)C(=O)N1Nc1ccccc1`: 99.5% (active). Then `O=C1c2ccccc2C(=O)c2c1cccc2N1CCN(CCO)CC1`, with 9.4%; and `CCCN(CCC)CCNC(=O)c1cc2c(C)nc3ccccc3c2o1`, with -0.17%; and `S=C(NCc1cccs1)Nc1ccc(Cl)cc1`, with 1.15%. On to `CCOC(=O)c1nnn(-c2nonc2-n2cccc2)c1CN1CCOCC1`, for which the inhibition is -2.3%. The same measure for `O=C(Cc1ccc(S(=O)(=O)N2CCCC2)s1)NC1CCCCCC1`: 31.8% (active); for `Cc1ccc(OC(=O)c2ccccc2C(=O)OCC(F)(F)C(F)F)cc1`: 5.33%; for `CCC1(CC)NC(=O)N(CC(=O)OCC(=O)Nc2ccc(C(F)(F)F)cc2)C1=O`: 5.34%. Then `CCn1c(SCC(=O)Nc2ccc(OC)c(OC)c2)nnc1-c1c[nH]c2ccccc12`, with 7.39%; and `S=C(NCc1ccc(Cl)cc1)NC12CC3CC(CC(C3)C1)C2`, with 69.2% (active); and `Cc1ccc(NC(=O)N2CCC(C(=O)NCc3ccc(F)cc3)CC2)cc1`, with 1.66%. In the case of `COC(=O)Cc1cc(=O)oc2c(C)c(O)ccc12`, the inhibition was 7.59%. On to `CCOc1ccc(N=C2SC(C(=O)O)CC(=O)N2C)cc1` (stereo unspecified), for which the inhibition was -1.43%. For `Cc1ccccc1OCc1nnc(SCC(=O)N2c3ccccc3Sc3ccc(Cl)cc32)o1`, the inhibition was 5.3%.

As to `O=C(NCc1ccco1)c1cc2sccc2n1Cc1ccc(F)cc1`, the inhibition was 27.8%. As to `O=C1CN(c2nc(-c3ccccc3)c3cc(Br)ccc3n2)c2ccccc2N1`, the inhibition is 6.52%. The same measure for `CCCn1c(C(O)c2cc(OC)ccc2OC)nc2ccccc21` (stereo unspecified): 17.6%; for `CC1CN(c2nc(-c3ccccc3)nnc2-c2ccccc2)CC(C)O1` (stereo unspecified): 31.6% (active); for `Cc1oc(-c2ccccc2F)nc1CS(=O)(=O)CC(=O)NCCCN(C)C1CCCCC1`: 13.5%. `CCN(CC)CC(=O)c1c[nH]c2ccc(OC)cc12`: the inhibition is 15.9%. For `N#C/C(=C(/O)Cc1cccc2ccccc12)c1nc2ccccc2s1`, the inhibition was 0.29%. `CCC(=O)c1c[nH]c(C(=O)NCC2CCCO2)c1` (stereo unspecified): the inhibition was -1.27%. As for `Cn1cc(S(=O)(=O)N2CCN(c3ccc(F)cc3)CC2)c(=O)n(C)c1=O`, the inhibition was 3.87%. On to `COCCN(C(=O)c1ccco1)c1nnc(-c2ccc(OC)cc2)s1`, for which the inhibition is 10%. Then `COC(=O)c1[nH]c2cccc(C)c2c1NC(=O)CN1CCCc2ccccc21`, with 19.7%; and `O=C(c1cccs1)N1CCCC(c2nc(-c3ccc(F)cc3)no2)C1` (stereo unspecified), with 43.9% (active). With `Cc1ccc(-c2nnc(-n3nnc4ccccc43)c3ccccc23)cc1`, the inhibition was 12%. Turning to `O=C(Oc1ccccc1)Oc1ccc2c(c1)oc(=O)c1ccccc12`, the inhibition was 41% (active). Turning to `Cc1nnc(SCC(=O)N/N=C/c2cn(-c3ccccc3)nc2-c2ccc(F)cc2)n1-c1ccccc1`, the inhibition is 4.61%. With `CCOC(=O)C1CN(S(=O)(=O)c2ccc(F)cc2)C1`, the inhibition is -2.08%. Turning to `CCOC(=O)c1c(-c2ccccc2)csc1NC(=S)NC(=O)c1ccccc1`, the inhibition was 15.1%.

Source of the values: PubChem BioAssay AID738 (SRMLSC, 2007).
